Screens as filed in PubChem.
A selection: hits, their analogues and other compounds. The true share with any hit is near 21%.
CHX counter: affects cycloheximide protein synthesis inhibition readout, counter-screen; cell reporter, cycloheximide protein synthesis inhibition counterscreen; max response, %; 12% of 300,000 active; in the data active means max response mostly above about 13%, no sharp cut-off; inactive means mostly below about 14%; further: read at 38.3 µM for the half of the compounds with a filed dose; 0% is about no effect
Pf growth 48h: inhibits P. falciparum growth in the first generation, 48 h; P. falciparum luciferase growth in erythrocytes, 48 h; Potency, µM (doses to about 28.7 µM), inactives show at the highest dose activity change, negative = inhibition, usual class: inhibitors; 5.9% of 310,000 active; AID 504832; further: potency means the concentration at half of the fitted maximal effect; on the % scale 0 is the no-effect control and ±100 the full control effect
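Compounds are pin-transferred into medium, infected erythrocytes (2% hematocrit, 0.1% parasitemia final) are added, and plates sit one parasite generation at 37 C in 5% CO2. Detection reagent is then added and luminescence measured.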
Shiga toxin inh: Shiga toxin inhibition. inhibition, % at 38.7 µM. AID 2315. Vero cells, Shiga toxin protein synthesis inhibition reporter. 9.2% of 290,000 active; in the data active means inhibition mostly above about 28%, no sharp cut-off; inactive means mostly below about 43%; further: 0% is about no effect
Pf growth 96h: P. falciparum growth inhibition at 96 hour, primary screen for plastid delayed-death inhibitors; 6.9% of 320,000 active; Potency, µM (titrated, usually from 28.7 µM), without a hit: top-dose activity change, negative = inhibition, most hits filed as inhibitors; P. falciparum luciferase reporter growth, 96 h; AID 504834; further: potency means the concentration at half of the fitted maximal effect; on the % scale 0 is the no-effect control and ±100 the full control effect
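Erythrocytes infected with luciferase-expressing P. falciparum were dispensed at 2% hematocrit and 0.05% parasitemia (final), then incubated with compounds 96 hours at 37 C in 5% CO2. Luminescence after detection reagent addition reported growth.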
* marks the source's active call; other numbers are inactive results; i = inactive; ? = inconclusive; / = no result given; [ ] = remark or other dose. Unless noted, the call rests on the fitted dose curve; in most records, active means well fitted inhibition curve with a large enough effect; inconclusive means small, poorly fitted or top-dose-only effect, or another doubt; inactive means no such curve, though single readings can be large or run the other way.

SMILES	CHX counter	Pf growth 48h	Shiga toxin inh	Pf growth 96h
CN1CCN(C(=O)c2cccc(-c3cc(O)c4ncccc4c3)c2)CC1	/	10.4µM*	/	10.4µM*
CC1(O)c2ccccc2C(=O)N1CCc1ccccc1F (stereo not given)	42.6*	32.9%	66.0*	0.0%
O=C(O)c1ccc(N/N=C/c2c(F)cccc2Cl)cc1	-1.2	/	-6.8	10.2%
Cc1ccccc1OCCCCn1c(CO)nc2ccccc21	-2.8	?	-2.9	?
CCC(C)c1ccccc1NC(=S)NC(=O)c1ccco1 (stereo not given)	-3.3	?	-1.1	-18.2%
CCC(C)N(C(=O)CSc1nnc(COc2ccccc2F)n1N)C1CCS(=O)(=O)C1 (stereo not given)	/	-16.0%	/	14.1%
Cc1c(NC(=O)CN(c2ccc(F)cc2)S(=O)(=O)c2ccccc2)c(=O)n(-c2ccccc2)n1C	-3.9	-0.9%	-19.3	?
COc1ccc(-n2c(SCC(=O)Nc3nccs3)nc3c(c2=O)SC(C)C3)cc1 (stereo not given)	1.0	1.65µM*	14.6	1.04µM*
Cc1[nH]c2ccccc2c1C(=O)C(=O)NCCC1=CCCCC1	10.5	2.94µM*	5.9	?
O=C(COc1coc(CN2CCc3ccccc3C2)cc1=O)N1CCOCC1	/	8.9%	/	-7.6%
CCOC(=O)/C(=C/c1c2ccccc2cc2ccccc12)NC(=O)c1ccccc1	6.1	?	-2.5	?
O=C(CN1C(=O)C(=O)N(C2CCCC2)C1=O)Nc1ccc(OC(F)F)cc1	/	0.6%	/	64.3%
Cn1nnnc1Sc1ncnc2scc(-c3cc4ccccc4o3)c12	/	4.15µM*	/	?
O=C(c1ccc([N+](=O)[O-])cc1)n1nc(-c2ccccc2)nc1NCc1ccccc1	46.8*	-9.9%	68.7*	0.0%
O=C(O)c1ccc(N/N=C/c2ccc(C(F)(F)F)cc2)cc1	23.2	58.6%	23.7	i[5.75 µM]
CC12CCC3C(CC=C4CC(O)CCC43C)C1C/C(=C\c1cccc(F)c1)C2=O (stereo not given)	-2.7	?	-5.7	11.7µM*
CC[n+]1c(/C=C/c2ccc(OC(C)=O)c(OC)c2)ccc2ccccc21	40.0*	?	61.2*	?
O=C(O)c1ccc2c(c1)C(=O)N(CCc1ccc(O)cc1)C2=O	5.3	3.1%	-2.2	-6.9%
COc1ccc(CCOC(=O)c2cccc(NC(C)=O)c2)cc1	36.2*	21.7%	52.1*	25.0%
O=C(Cc1ncc(C(F)(F)F)cc1Cl)NNc1cccc(F)n1	-6.4	0.4%	-13.0	2.7%
O=C(CNC(=O)c1ccccc1)N=Nc1c(O)[nH]c2ccc(Br)cc12	-5.1	13.7%	-5.6	10.1%
COc1c(C(=O)Nc2nccs2)ccc2ccccc12	37.8*	119.9%	93.3*	467.0%
Cc1ccc(C(=O)Nc2cccc(C(F)(F)F)c2)cc1Nc1ccccn1	-1.7	?	-2.0	-0.8%
O=C(Cn1cccn1)N1CCCC(N2CCN(c3ccccc3F)CC2)C1 (stereo not given)	-2.6	26.6%	-2.0	3.7µM*
CCOc1ccc(-c2nnn(CC(=O)NCc3ccc(C)cc3)n2)cc1	9.6	0.8%	18.0	7.38µM*
SMILES	CHX counter	Pf growth 48h	Shiga toxin inh	Pf growth 96h
CCOC(=O)/C(C#N)=C/c1ccc(N2CCN(C)CC2)cc1	28.8*	8.2%	22.9	24.2%
COc1ccc(-c2cc(C(=O)NCc3ccco3)c3ccccc3n2)cc1	14.3*	?	27.5	3.29µM*
CCOC(=O)N1CCN(C(=O)c2ccc3nc(N4CCCCC4)sc3c2)CC1	14.4*	-2.9%	18.2	10.4µM*
Cc1[nH]c2ccccc2c(=O)c1C(=O)/C=C/c1ccccc1	-2.3	?	-25.4	?
O=C(c1cn(-c2ccccc2)nc1-c1ccccc1)N1CCOCC1	22.1	/	20.1	17.7%
CC(=O)N/C(=N/c1nc(C)cc(C)n1)Nc1cccc(C)c1C	-4.3	/	14.1	-11.7%
COc1cc(C)c(C)cc1S(=O)(=O)NC1CC(C)(C)NC(C)(C)C1	1.2	17.3%	-3.2	37.1%
COc1ccc(C(=O)C2CCCN(C(=O)Cn3ccc(C)n3)C2)cc1OC (stereo not given)	10.6	-15.2%	-3.4	?
CCOC(=O)/C(C#N)=C\c1ccc(N2CCN(C)CC2)cc1	25.9*	9.3%	12.8	25.3%
COc1ccc(S(=O)(=O)NCCC(=O)NC(C)c2ccccc2)cc1 (stereo not given)	-2.2	-1.9%	-2.9	7.38µM*
COc1ccc(OC)c(/C=C/C(=O)N2C(=O)c3cccc(N)c3C2=O)c1	1.0	8.5%	23.5	46.0%
CCCC[C@H]1COCCS(=O)(=O)N1Cc1ccc(Br)cc1	-3.8	?	-2.5	?
Cc1c(NC(=O)CSc2nc(N)cc(N)n2)c(=O)n(-c2ccccc2)n1C	/	-20.1%	/	-16.8%
COc1ccccc1C1c2[nH]c3ccccc3c2CCN1Cc1cnc(C)s1 (stereo not given)	-2.2	?	-28.6	?
CCn1ncc(Br)c1C(=O)Nc1ccc(F)cc1F	4.2	5.9%	4.7	13.2%
CCOC(=O)c1cc(C(=O)NC(C)c2ccccc2)c(C)[nH]c1=O (stereo not given)	-3.5	-6.3%	-2.1	36.9%
C/C(=N\NC(=O)c1ccc(Cl)c(Cl)c1)c1cccc(NC(=O)C(C)C)c1	36.0	0.0%	29.3	66.4%
NS(=O)(=O)c1ccc(CCNS(=O)(=O)c2cccc3nsnc23)cc1	-7.3	24.7%	-13.7	?
CCn1c(=O)n(-c2ccc(Cl)cc2)c(=O)c2c3c(sc21)COC(C)(C)C3	-0.6	?	-11.6	7.38µM*
COc1cccc(Oc2c(C)oc3c(CN4CCCC4)c(O)ccc3c2=O)c1	-1.3	-6.2%	-7.8	-11.5%
CCc1ccc(/C=N\NC(=O)c2ccc(Br)o2)s1	89.7*	-16.7%	99.6*	-16.0%
CC(C)(C)Nc1ncnc2sc(-c3ccccc3)cc12	11.1	-22.5%	28.9	?
CC(C)(C)NC(=S)NCC1CC1	-2.2	9.5%	0.8	-16.7%
Fc1ccc(CN2CCCN(Cc3nc(-c4ccc5c(c4)OCO5)no3)CC2)cc1	14.7*	-13.1%	12.1	10.1%
Cc1ccc(C(=O)N(CCN2CCCCC2)CC2CCCN(C3CCCC3)C2)s1 (stereo not given)	32.9*	?	71.7*	0.0%
SMILES	CHX counter	Pf growth 48h	Shiga toxin inh	Pf growth 96h
O=C1CCCC/C1=C\Nc1ccc(O)cc1	41.4*	?	64.1*	/
COc1ccccc1OCC#CCNC1CCCCC1C (stereo not given)	-3.9	-2.1%	-7.2	37.2%[1.15 µM]
Cc1ccc2c(c1)S/C(=C\c1cccc[n+]1C)N2CCO	-1.7	3.29µM*	-3.9	-8.7%
O=C(NCCCN1CCOCC1)c1ccc(Sc2cccc(Cl)c2)c([N+](=O)[O-])c1	-2.3	2.8%	-13.6	?
CCC(=O)c1cn(CC(=O)Nc2ccc(C)cc2)c2ccccc12	-2.4	0.4%	-3.8	0.2%
COc1ccccc1C(=O)NC(=O)COC(=O)C1CC1C (stereo not given)	/	6.1%	/	9.6%
COCC(=O)N(Cc1cc2cc(C)ccc2[nH]c1=O)c1ccc(C)c(C)c1	7.1	-8.4%	/	10.4µM*
CC1(C)C(=O)Nc2ccccc2N1C(=O)CSc1nc(-c2ccccc2)cs1	16.3*	10.0%	29.4	-14.3%
COc1ccccc1-c1nn2c(-c3ccccc3Cl)nnc2s1	-2.4	?	22.4	/
